Bioassay records as filed in PubChem.
CCHFV vOTU inh = blocks the CCHF virus ovarian tumor domain protease. AID 651958. inhibition, % at 11.5 µM. 370,000 compounds, 0.55% hits. CCHFV vOTU protease, Pep-AMC fluorescence; in the data active = inhibition above about 30%; also: 0% = vehicle wells with enzyme and 100% = no enzyme wells
GDH-TPI counter-1 = GDH-TPI coupled enzyme inhibition counter-screen; GDH-TPI coupled enzyme counterscreen, NADH absorbance; inhibition, % at 4.8 µM; 360,000 compounds, 1.2% hits; AID 588335; in the data active = inhibition above about 30%;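 also: 0% = DMSO wells and 100% = wells lacking the enzyme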
3CLpro inhibitor = SARS-CoV 3CLpro protease inhibition; recombinant SARS-CoV 3CLpro, quenched FRET peptide cleavage; inhibition, % at 6 µM; 290,000 compounds, 0.14% hits; AID 1706; in the data active = inhibition above about 12%
DUSP3 inh = DUSP3 (human) phosphatase inhibition | 290,000 compounds, 0.52% hits | P51452 | recombinant VHR phosphatase, pNPP absorbance | AID 1654 | inhibition, % at 13.3 µM; in the data active = inhibition above about 50%
Target sequence (P51452 whole entry, looked up): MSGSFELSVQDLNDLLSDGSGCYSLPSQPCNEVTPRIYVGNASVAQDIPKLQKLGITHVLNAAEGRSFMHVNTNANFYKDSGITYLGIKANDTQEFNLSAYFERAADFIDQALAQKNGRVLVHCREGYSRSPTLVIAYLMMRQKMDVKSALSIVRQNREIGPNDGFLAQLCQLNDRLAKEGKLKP
FBA Mtb inh = inhibits M. tuberculosis FBA enzyme; P9WQA3; purified M. tuberculosis FBA, fluorescence read-out; inhibition, % at 1 µM; 360,000 compounds, 2.3% hits;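 also: 0% = vehicle and 100% = reference inhibitor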
Target sequence (P9WQA3 whole entry, looked up): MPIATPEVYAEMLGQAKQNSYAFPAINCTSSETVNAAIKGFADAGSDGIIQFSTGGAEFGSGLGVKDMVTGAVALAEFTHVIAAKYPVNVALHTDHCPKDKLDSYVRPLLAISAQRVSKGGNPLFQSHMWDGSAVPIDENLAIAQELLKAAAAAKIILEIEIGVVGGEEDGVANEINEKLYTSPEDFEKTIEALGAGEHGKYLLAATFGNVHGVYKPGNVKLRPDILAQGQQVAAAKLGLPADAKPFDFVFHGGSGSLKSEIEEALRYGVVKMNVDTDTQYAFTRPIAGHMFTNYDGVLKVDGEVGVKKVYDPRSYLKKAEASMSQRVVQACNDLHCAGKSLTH
RecA splice inh = Mtb RecA intein splicing inhibition | cell-free RecA intein splicing, fluorescence | inhibition, % (test concentration not listed) | P9WHJ3 | 290,000 compounds, 0.75% hits; in the data active = inhibition above about 30%;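 also: 0% = vehicle wells and 100% = reference inhibitor control wells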
Mtb FBA inh conf = Mtb FBA inhibition, confirmed; shares compounds with FBA Mtb inh; purified M. tuberculosis FBA, fluorescence read-out; inhibition, % at 1 µM; 5,600 compounds, 78% hits;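 also: 0% = vehicle wells and 100% = reference inhibitor wells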
GDH-TPI counter-2 = counter-screen for M. tuberculosis FBA inhibitors: GDH-TPI coupled enzyme inhibition | shares compounds with FBA Mtb inh | GDH-TPI coupled enzyme counterscreen, fluorescence | inhibition, % at 1 µM | 5,600 compounds, 81% hits; in the data active = inhibition above about 10%
Numbers without * were called inactive; · = no result given; + = active, no number. This is a sample that favours compounds with a hit; in the whole collection about 4.7% have one here. Rule as the data show it, unless noted: active = inhibition above about 27%; inactive = the rest.

SMILES	CCHFV vOTU inh	GDH-TPI counter-1	3CLpro inhibitor	DUSP3 inh	FBA Mtb inh	RecA splice inh	Mtb FBA inh conf	GDH-TPI counter-2
O=C1/C(=C/c2ccc3c(c2)OCO3)Oc2cc(OCC(=O)N3CCC[C@H]3C(=O)O)ccc21	·	14	4	20	-4	-7	·	·
Cc1ccc(C(=O)N2CCCN(c3nc4cc5c(cc4cc3C#N)OCO5)CC2)cc1	-29	10	-3	16	45*	-213	145*	88*
O=C(O)C1CC=CCC1C(=O)Nc1ccc(N2CCN(Cc3ccccc3)CC2)cc1 (stereo unspecified)	9	0	-12	12	-1	3	·	·
Clc1ccc2nc(-c3ccc4c(c3)OCO4)cn2c1	-62	29	1	13	45*	0	+	+
O=C(COC(=O)c1ccc(O)cc1)Nc1cc(C(F)(F)F)ccc1N1CCOCC1	0	-3	·	·	3	·	·	·
COc1cccc(NC(=O)CN(C)C(=O)COc2ccc3ccccc3c2)c1	16	9	6	9	-3	1	·	·
COC(=O)C1=CN(CC2CCCO2)C=C(C(=O)OC)C1c1ccsc1 (stereo unspecified)	-222	0	0	0	83*	-165	4	-8
COCCNC(=O)CSc1nc(-c2ccccc2)c(-c2ccccc2)o1	10	-7	1	-9	-4	-4	·	·
COc1ccc(S(=O)(=O)N2CCc3ccccc32)cc1C(=O)N1CCOCC1	3	4	·	·	2	2	·	·
Cc1ccc(S(=O)(=O)N/N=C\c2cc3c(cc2Br)OCO3)cc1	4	8	5	-8	42*	2	9	-4
CN(Cc1cn(-c2ccccc2)nc1-c1cc2ccccc2o1)C(=O)CCC(=O)O	-4	5	-1	7	45*	2	-5	-4
CCOCCCn1cnc2c3cc(F)ccc3n(C)c2c1=O	-26	9	5	20	31*	-1	163*	133*
COC(=O)[C@]12CCCCC=C1N(Cc1ccc(OC)cc1)C(=O)[C@@H]2CC(=O)NCc1ccc(OC)c(OC)c1	6	·	·	·	·	·	·	·
Cc1nc2nc(NCc3cccs3)nn2c(C)c1Cl	-23	3	-2	-34	35*	-1	62*	41*
CC1(C)OC(=O)NC1c1ccccc1 (stereo unspecified)	4	3	·	·	1	·	·	·
CCN(CC)CCCNC(=O)c1cn(CCOC)c(=O)c2c1c1ccccc1n2C	-22	5	-1	14	29*	-1	102*	96*
O=C(CO)N/N=C/c1cccc(Cl)c1Cl	1	-2	-1	11	1	1	·	·
CCOc1cc(OCC)cc(C(=O)NCCN2CCC(n3c(=O)[nH]c4ccccc43)CC2)c1	3	·	·	·	·	·	·	·
O=[N+]([O-])c1c(Nc2cccc(O)c2)cc(Cl)c2nonc12	6	12	-1	15	-7	-5	·	·
Cc1cccn2c(=O)c3cc(C(=O)NC4CCS(=O)(=O)C4)n(Cc4ccccc4)c3nc12 (stereo unspecified)	-27	22	-1	10	40*	-197	114*	92*
O=c1nc2n(CCO)c3ccccc3cc-2c(=O)[nH]1	-62	16	·	·	96*	·	77*	56*
CCOc1ccc(CNC(=O)c2ccc3c(c2)N(CC)CCS3)cc1	-61	6	11	13	71*	-7	122*	88*
O=C(OCc1ccccc1)c1c(-c2ccccc2)oc2c1C(OCCO)CCC2 (stereo unspecified)	9	·	·	·	·	·	·	·
Cc1c(OCC(=O)NC2CC(C)(C)NC(C)(C)C2)ccc2c3c(c(=O)oc12)CCC3	9	14	-7	15	32*	0	43*	35*
Cc1ccccc1C=Nc1ccccc1C(N)=O	-91	8	3	14	50*	-6	71*	57*
SMILES	CCHFV vOTU inh	GDH-TPI counter-1	3CLpro inhibitor	DUSP3 inh	FBA Mtb inh	RecA splice inh	Mtb FBA inh conf	GDH-TPI counter-2
Cc1ccccc1Cc1c(C)nc2nc(SCC(=O)NCc3ccco3)nn2c1C	-3	3	1	28	-3	3	·	·
Cc1c2c(nc3c(C(=O)NC4CC4)cnn13)CCCC2	0	1	-6	3	1	-1	·	·
COc1ccc(-c2c(NC(=O)C(C)C)n(C)c3ccccc3c2=O)cc1	-42	16	-3	-45	37*	0	+	+
Cc1ccc2nc(NCCC(=O)O)nc(-c3ccccc3)c2c1	-11	2	0	6	36*	-111	48*	48*
Cc1c(NC(=O)COc2ccc3ccc(=O)oc3c2)c(=O)n(-c2ccccc2)n1C	-18	15	·	·	79*	-6	64*	57*
COc1ccc(OC)c(-n2c(C)ccc2-c2ccc(S(C)(=O)=O)cc2)c1	8	19	5	9	91*	2	87*	97*
O=C(C[C@H]1C[C@H](C(=O)N2CCCCC2)[C@@]2(CCc3ccccc3)c3[nH]c4ccc(Cl)cc4c3CCN2C1=O)NCCN1CCOCC1	·	-16	·	·	-2	·	·	·
COC(=O)C1=CN(Cc2ccc(OC)c(OC)c2)C=C(C(=O)OC)C1c1cccc(O)c1	-169	19	9	-11	111*	·	109*	82*
CC(=O)N=Cc1c(C)c(C#N)c(=O)n(C)c1O	17	12	-2	33	-3	3	·	·
Cc1[nH]c(=O)[nH]c(=O)c1CCSSCCc1c(C)[nH]c(=O)[nH]c1=O	4	·	·	·	·	·	·	·
CCCCNC(=O)CSc1nc2cc3c(cc2c(=O)n1CCC(=O)NCCc1ccc(OC)c(OC)c1)OCO3	1	-9	-2	-20	0	-4	·	·
CC(=O)N1N=C(c2ccccc2)CC1c1cccs1 (stereo unspecified)	-8	5	2	16	9	-3	·	·
COc1ccc(C(O)c2ncc(-c3cccc4ccccc34)[nH]2)cc1F (stereo unspecified)	-6	4	·	·	41*	·	36*	36*
CC(C)Oc1ccc(S(=O)(=O)N2CCOCC2)cc1NC(=O)CSC(=S)N1CCCC1	-4	-12	·	·	1	·	·	·
COc1ccc(OC)c(/C=N/NC(=O)CC(=O)NC2CCCCC2)c1	-122	2	-1	26	105*	-4	152*	122*
O=C(COC(=O)C12CC3CC(CC(Br)(C3)C1)C2)N1CCOCC1	0	3	2	26	-4	-1	·	·
N#Cc1cccnc1N1CCC(C(N)=O)CC1	-27	9	0	17	30*	1	50*	38*
CCc1nnc(NC(=O)c2sc3nc4c(cc3c2N)CCCCCC4)s1	-13	13	-1	16	61*	-54	7	-7
Cc1cc(NCCCN(C)C)n2nc(-c3cccs3)cc2n1	-4	-1	-2	-4	25	-2	·	·
COC(=O)C(C)Oc1ccc(-c2nccc(-c3ccccn3)n2)cc1 (stereo unspecified)	-5	3	0	2	110*	4	68*	60*
